Vif inh = HIV Vif inhibition; HEK293T cells, Vif self-association by quenched fluorescence, imaging, 24 h; inhibition, % at 7.49 µM; hit rate 0.35% among 340,000; in the data active = inhibition above about 50%, passing the limit was not always enough
SKN-1 block = inhibitors of C. elegans SKN-1; C. elegans VP596 Pgst-4::GFP/RFP ratio, acrylamide-induced, 24 h; inhibition, % at 21.8 µM; hit rate 0.49% among 360,000;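 active = interference check ratio from 0.5 to 1.5 plus GFP to RFP signal ratio inhibition reaching or exceeding a fixed threshold, cut at about 30% in these data, passing the limit was not always enough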
GRIN3A LBD mod = modulates the human NR3A ligand-binding domain; hit rate 2.5% among 340,000; NR3A LBD differential scanning fluorimetry, Tm shift; 0% = protein alone, 100% = glycine-bound protein; Tm shift relative to glycine control, % at 25 µM;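 active = melting temperature shift of at least 10% of the positive control shift, at one fixed dose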
NadD inh = NadD (S. aureus) enzyme inhibition; purified NadD enzyme, colorimetric absorbance read-out; inhibition, % at 20 µM; hit rate 0.78% among 360,000; in the data active = inhibition above about 26%
SMARCA2 act = increases SMARCA2 function in MMTV reporter cells. hit rate 1% among 370,000. MG213 cells, MMTV-luciferase reporter, dexamethasone, overnight. activation, % at 9.1 µM. AID 652017; in the data active = activation above about 7.8%
esBAF inh = SWI/SNF esBAF complex inhibition; hit rate 2% among 350,000; reporter increase, % at 12.5 µM; mouse ES cells, Bmi1-luciferase knock-in reporter, 24 h; 100% = twice the neutral-well signal; AID 602393; in the data active = activation above about 40%;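 also: a rise in the Bmi1 reporter signal indicates esBAF inhibition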
Large screens that a line does not name were inactive. Hits are enriched below; roughly 5.2% of the tested compounds scored in any of these assays.

COc1cc2cc(-c3ccc(O)cc3O)nc(C)c2cc1OC	GRIN3A LBD mod 29.3
Cc1noc(C)c1NC(=O)Nc1ccc2c(c1)CC(=O)N([C@@H](C)CO)C[C@@H](C)[C@H](CN(C)C(=O)Nc1ccccc1)O2	none (no result: Vif inh, SKN-1 block, GRIN3A LBD mod, NadD inh, SMARCA2 act)
O=c1ccn([C@@H]2O[C@H](CNCc3ccc(-n4cccn4)cc3)[C@@H](O)[C@H]2O)c(=O)[nH]1	Vif inh 96
COc1ccc(C2CC(c3cc(Br)ccc3F)n3nnnc3N2)cc1 (stereo not given)	none
c1ccc(-c2ccc(-c3nc(-c4cccnc4)no3)cc2)cc1	SKN-1 block 43
COc1ccc(S(=O)(=O)Nc2ccc3c(c2)C(=O)N([C@H](C)CO)C[C@@H](C)[C@H](CN(C)Cc2ccccc2)OCCCC[C@H](C)O3)cc1	none (no result: Vif inh, SKN-1 block, GRIN3A LBD mod, NadD inh, SMARCA2 act)
CC(C)NC(=O)c1cc(-n2cnnc2)ccc1Cl	GRIN3A LBD mod 11.2
CCCSc1cc(NCCOC(C)=O)c([N+](=O)[O-])c2nonc12	GRIN3A LBD mod 13.4 (no result: esBAF inh)
O=C(O)c1cc2c(s1)-c1ccccc1CC2	none (no result: esBAF inh)
Cc1cc(C)n(-c2nc3ccccc3n3cnnc23)n1	SKN-1 block 38
C(=NOCCc1ccccc1)c1ccncc1	esBAF inh 49
Cc1ccccc1N=Nc1c(N)[nH]n(-c2ccccc2)c1=O	none (no result: Vif inh, SKN-1 block, GRIN3A LBD mod, NadD inh, esBAF inh)
COc1cc(Nc2ncc3c(n2)CCN(C(=O)Nc2ccc(C(C)C)cc2)C3)cc(OC)c1OC	none (no result: GRIN3A LBD mod)
Cc1ccc2[nH]c(=O)c(C(c3nnnn3CC3CCCO3)N3CCCc4ccccc43)cc2c1 (stereo not given)	GRIN3A LBD mod 19
Cc1ccc(CSc2ccc(-c3cccs3)nn2)cc1	GRIN3A LBD mod 14 (no result: esBAF inh)
Cc1cccc(-n2cnc(C(=O)NC3CCCCCC3)c2)n1	esBAF inh 68
C[C@H](CO)N1C[C@H](C)[C@@H](CN(C)S(=O)(=O)c2ccc(F)cc2)Oc2ccc(NC(=O)Nc3ccc(F)cc3)cc2CC1=O	none (no result: Vif inh, SKN-1 block, GRIN3A LBD mod, NadD inh, SMARCA2 act)
CSc1ccc(C(=O)/C=C/c2ccc(N)cc2)cc1	esBAF inh 65.6
COc1ccc(CNC(=O)Nc2ccc(C)cc2)cc1	esBAF inh 55
Cc1nc(-c2ccc3c(c2)OCCCO3)cs1	none (no result: esBAF inh)
C/C(=N/Nc1cc(-c2ccccc2)nc(-c2ccccc2)n1)c1ccc(O)cc1	GRIN3A LBD mod 34.1
CN1CCN(C(=O)C[C@H]2CC[C@H]3[C@@H](COC[C@@H](O)CN3Cc3cccc(-c4ccncc4)c3)O2)CC1	none (no result: Vif inh, SKN-1 block, GRIN3A LBD mod, NadD inh, SMARCA2 act)
COc1ccc(-c2ccc([C@H]3[C@H](CO)N4CCCCN(C(=O)c5ccc6c(c5)OCO6)C[C@@H]34)cc2)cc1	none (no result: Vif inh, SKN-1 block, GRIN3A LBD mod, NadD inh, SMARCA2 act)
Cc1[nH]nc(-c2ccc(O)cc2O)c1Oc1ccccc1	GRIN3A LBD mod 32
COCC1CCN(C(=O)c2cc(COc3ccc(F)cc3F)on2)C1 (stereo not given)	none
COc1ccc(-c2coc3cc(O)ccc3c2=O)cc1OC	esBAF inh 59
COc1ccc(-c2nnc(SCC(=O)Nc3sc4c(c3C#N)CCC4)n2CC2CCCO2)cc1 (stereo not given)	none (no result: Vif inh)
COC(=O)[C@H]1Cc2c([nH]c3ccccc23)[C@H](c2ccccc2)N1	GRIN3A LBD mod 10
CCCNC(=O)C[C@@H]1C[C@H]2c3cc(NC(=O)C4CCOCC4)ccc3O[C@H]2[C@H](CO)O1	none (no result: Vif inh, SKN-1 block, GRIN3A LBD mod, NadD inh, SMARCA2 act)
CCOc1ccccc1NC(=O)Nc1cccc(NC(C)=O)c1	none
O=C1CCC/C(=N/NC(=O)c2ccc(NS(=O)(=O)c3cccs3)cc2)C1	Vif inh 51.7
COCC#Cc1ccc2c(c1)O[C@@H](CN(C)C(=O)Nc1ccc(OC)cc1)[C@@H](C)CN([C@@H](C)CO)S2(=O)=O	none (no result: Vif inh, SKN-1 block, GRIN3A LBD mod, NadD inh, SMARCA2 act)
c1ccc(Cn2ccnc2-c2ccco2)cc1	esBAF inh 55.9 (no result: Vif inh)
CCCC(=O)Nc1ccc2c(c1)C(=O)N(C)[C@H]1CC[C@@H](CC(=O)N3CCc4ccccc4C3)O[C@@H]1CO2	none (no result: Vif inh, SKN-1 block, GRIN3A LBD mod, NadD inh, SMARCA2 act)
CNC[C@@H]1Oc2ccc(NC(=O)Nc3ccccc3)cc2CC(=O)N([C@@H](C)CO)C[C@H]1C	none (no result: Vif inh, SKN-1 block, GRIN3A LBD mod, NadD inh, SMARCA2 act)
CCCCN1C(=O)C(CC(=O)NCCCN(C)C)CC(C(=O)N(CC)CC)=C1C (stereo not given)	none (no result: GRIN3A LBD mod)
C[C@H](CO)N1C[C@H](C)[C@@H](CN(C)C(=O)Nc2cccc3ccccc23)Oc2ccc(NS(=O)(=O)c3cn(C)cn3)cc2CC1=O	none (no result: Vif inh, SKN-1 block, GRIN3A LBD mod, NadD inh, SMARCA2 act)
O=C(Nc1ccc2c(c1)CCC2)c1ccccc1	GRIN3A LBD mod 14
CN(CC(=O)NCCc1ccccc1)S(=O)(=O)c1ccc(Br)s1	SKN-1 block 36.6
CC1=NN(c2ccc(C(=O)O)cc2)C(=O)/C1=C\c1ccc(OC(=O)c2cccs2)cc1	GRIN3A LBD mod 14 (no result: esBAF inh)
c1cncc(CSc2ccc(-c3cccs3)nn2)c1	esBAF inh 56
Nc1ccc(C(=O)Nc2ccc3nc(-c4cccnc4)[nH]c3c2)cc1	GRIN3A LBD mod 13 (no result: Vif inh)
CO[C@H]1CN(C)C(=O)c2cc(NC(C)=O)ccc2OC[C@H](C)N(CC2CCCCC2)C[C@@H]1C	none (no result: Vif inh, SKN-1 block, GRIN3A LBD mod, NadD inh, SMARCA2 act)
CC(=O)/C=C\c1cn(-c2ncc(C(F)(F)F)cc2Cl)c2ccccc12	GRIN3A LBD mod 13.6 (no result: Vif inh, esBAF inh)
COc1ccc(C2=NOC(Cn3nc(-c4ccccc4)cc3C(=O)NCc3ccccc3OC)C2)cc1 (stereo not given)	GRIN3A LBD mod 25
O=C(Nc1cccc(S(=O)(=O)N2CCCC2)c1)c1ccco1	none
CC=Cc1ccc2n(c1=O)C[C@H]1[C@H](CO)[C@@H](C(=O)N3CCN(C)CC3)N(Cc3ccccc3OC)[C@@H]21 (mixture of isomers)	none (no result: Vif inh, SKN-1 block, GRIN3A LBD mod, NadD inh, SMARCA2 act)
C[C@@H]1CCCCO[C@H](CN(C)C(=O)c2ccccc2)[C@H](C)CN([C@@H](C)CO)C(=O)c2cc(NC(=O)C3CCCCC3)ccc2O1	none (no result: Vif inh, SKN-1 block, GRIN3A LBD mod, NadD inh, SMARCA2 act)
O=C(C[C@H]1CC[C@H]2[C@@H](COC[C@@H](O)CN2C(=O)c2ccccc2F)O1)NCc1ccc(-c2ccccc2)cc1	none (no result: Vif inh, SKN-1 block, GRIN3A LBD mod, NadD inh, SMARCA2 act)
Cc1oc(C(C)(C)C)cc1C(=O)Nc1cccc(C(=O)O)c1	none
O=C(Nc1ncc([N+](=O)[O-])s1)c1ccc2c(c1)OCO2	none
CCCN1C[C@@H](C)[C@H](OC)CN(C)C(=O)c2cc(NC(=O)c3cnccn3)ccc2OC[C@H]1C	none (no result: Vif inh, SKN-1 block, GRIN3A LBD mod, NadD inh, SMARCA2 act)
O=C(N[C@H]1CC[C@@H](CCNS(=O)(=O)c2ccc(Cl)cc2)O[C@@H]1CO)c1cccnc1	none (no result: Vif inh, SKN-1 block, GRIN3A LBD mod, NadD inh, SMARCA2 act)
CCCc1cc2nnc(SCC(=O)N(C)C3CCCCC3)n2c(N)n1	SKN-1 block 43.5
COc1ccc(CC(NC(C)=O)C(=O)NC2CCN(C(=O)c3cnccn3)CC2)cc1 (stereo not given)	none
Nn1c(=S)[nH]c2sc3c(c2c1=O)CCCC3	SKN-1 block 36 (no result: esBAF inh)
Cc1ccc(S(=O)(=O)N[C@@H]2CC[C@@H](CCNC(=O)c3ccc4c(c3)OCO4)O[C@@H]2CO)cc1	none (no result: Vif inh, SKN-1 block, GRIN3A LBD mod, NadD inh, SMARCA2 act)
Cc1cccc2c(N=Nc3ccc(S(=O)(=O)Nc4ccc(Cl)cc4)cc3[N+](=O)[O-])c(O)[nH]c12	NadD inh 33

Bioassay records: PubChem, several laboratories
